SMN2 splice up: enhancers of SMN2 splice variant expression | HEK293 SMN2-luciferase splicing reporter, luminescence, 30-36 h | Potency, µM (series often up to 46.1 µM), for the others: top-dose activity change, positive = activation, most hits filed as activators | 210,000 compounds, 2.8% hits; further: % of control where 0% means no effect; nearly all actives have a fitted effect of over 55% in size
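HEK293 cells carry an SMN2 […]–luciferase reporter in which exon 7 inclusion puts luciferase in frame. Cells were plated 10-12 h before compound addition, then incubated 30-36 h at 37C. ONE-Glo luminescence was read; sodium butyrate at 4.5 mM final served as control.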
FLuc modulator: firefly luciferase modulation, counter-screen for miR-21 project. P08659. purified FLuc, Km substrates, luminescence inhibition. Potency, µM (titrated, usually from 57.5 µM), without a hit: at the top dose activity change, negative = inhibition, usual class: inhibitors. 360,000 compounds, 6.9% hits. AID 588342;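 further: plate controls were vehicle for no effect and reference inhibitor for full effect; nearly all actives have a fitted effect of over 55% in size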
Target sequence (P08659 whole entry, looked up): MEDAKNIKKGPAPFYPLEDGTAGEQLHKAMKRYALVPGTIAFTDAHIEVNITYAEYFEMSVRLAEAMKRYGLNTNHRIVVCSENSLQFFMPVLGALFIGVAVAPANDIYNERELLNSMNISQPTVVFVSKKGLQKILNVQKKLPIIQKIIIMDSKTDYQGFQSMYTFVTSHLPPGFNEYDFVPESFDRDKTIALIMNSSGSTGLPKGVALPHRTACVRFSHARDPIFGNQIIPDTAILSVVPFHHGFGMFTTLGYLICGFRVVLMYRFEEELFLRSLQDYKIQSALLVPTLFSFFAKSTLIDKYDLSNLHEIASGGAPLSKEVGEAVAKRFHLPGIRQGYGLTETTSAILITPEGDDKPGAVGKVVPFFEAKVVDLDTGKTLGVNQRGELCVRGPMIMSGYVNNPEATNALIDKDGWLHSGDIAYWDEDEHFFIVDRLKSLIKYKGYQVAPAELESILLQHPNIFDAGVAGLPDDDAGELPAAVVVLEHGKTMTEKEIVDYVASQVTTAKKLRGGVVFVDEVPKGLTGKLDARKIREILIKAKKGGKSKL
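Purified P. pyralis luciferase (10nM final) with 10uM D-luciferin and 10uM ATP (Km levels) in 50mM Tris acetate pH 7.5, 10mM Mg acetate, 0.01% Tween-20, 0.05% BSA; qHTS 6-point titration, ~60 µM downward; luminescence read.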
ELG1 genotoxic: genotoxicity induction in ELG1-luciferase HEK293T cells; HEK293T ELG1-luciferase reporter, luminescence, 16 h; Potency, µM (top dose mostly 46 µM), without a hit: at the highest dose activity change, positive = activation, actives largely listed as activators; 330,000 compounds, 1.3% hits; AID 504466; further: % of control where 0% means no effect; nearly all actives have a fitted effect of over 60% in size
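HEK293T cells expressing luciferase-tagged ELG1 were treated with compound or DMSO for 16 hr at 37°C. Luciferase activity was then read after 30 min with ONE-Glo at room temperature; rising signal flags genetic stress.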
ELG1 repair inh: inhibitors of ELG1-dependent DNA repair in HEK293T cells; HEK293T ELG1-luciferase reporter, luminescence, 16 h; DNA damage induced by 5-fluorouridine; Potency, µM (series often up to 46.1 µM), without a hit: at the highest dose activity change, negative = inhibition, most hits filed as inhibitors; 330,000 compounds, 2.3% hits; AID 504467; further: on the % scale 0 is the no-effect control and ±100 the full control effect; nearly all actives have a fitted effect of over 55% in size
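Luminescence from the luciferase reporter, measured 30 min after ONE-Glo reagent at room temperature, was the read-out. Beforehand, 2,000 cells per well were exposed for 16 hr at 37 °C to 5-fluorouridine together with compound or vehicle.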
Rab9 prom act: activates the Rab9 promoter | Huh7 Rab9 promoter-luciferase reporter, luminescence, 24 h | Potency, µM (titrated, usually from 9.22 µM), for inactives: top-dose activation, negative = inhibition, most hits filed as activators | 320,000 compounds, 2.8% hits | AID 485297; further: % of control where 0% means no effect; nearly all actives have a fitted effect of over 60% in size
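Steps: seed 1500 Huh7 Rab9-luc cells per well, rest 2 h at 37 °C; add compound in DMSO; incubate 24 h; add luciferase reagent, 10 min ambient; read luminescence.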
NPC1 prom act: activators of NPC1 promoter; Huh7 NPC1 promoter luciferase reporter, 24 h; Potency, µM (series often up to 9.22 µM), for the others: at the highest dose activation, usual class: activators; 320,000 compounds, 2.4% hits; AID 485313; further: % of control where 0% means no effect; nearly all actives have a fitted effect of over 60% in size
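Quantitative HTS used a cell-based reporter: Huh7 cells stably bearing the NPC1 promoter upstream of luciferase were treated with compounds for 24 h, and promoter activation was read as luminescence.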
The depositor's hits bear a star; ? = inconclusive; nt = no result given; [ ] = remark or other dose. Hits are enriched below; roughly 9.4% of the tested compounds scored in any of these assays. The call rests on the fitted dose curve; in most records, active means well fitted curve in the direction sought with a large enough effect; inconclusive means small, poorly fitted or top-dose-only effect, or another doubt; inactive means no such curve, though single readings can be large; an effect the other way counts as inactive or inconclusive. Potency means the concentration at half of the fitted maximal effect.

SMILES | SMN2 splice up | FLuc modulator | ELG1 genotoxic | ELG1 repair inh | Rab9 prom act | NPC1 prom act
COC(=O)C1=C(C)N(Cc2ccccc2)C(=NCc2cccc(C(F)(F)F)c2)N[C@H]1c1cccc(F)c1 | nt | 3% | -9% | ? | 0% | -5%
COc1ccc(C2OC(=O)CC2C(=O)NCc2ccc(F)cc2)cc1OC (stereo not given) | -23% | 0% | 4% | 11% | -2% | 1%
COc1ccc(CCNC(=O)c2ccc(Cn3c(=O)c4ccccc4n(Cc4cccc(Cl)c4)c3=O)cc2)cc1OC | -27% | 1% | nt | nt | nt | nt
Cc1cc(N2CCOCC2)nc2ccc(Cl)cc12 | nt | 6µM* | ? | ? | ? | ?
Cc1ccc2nc(Nc3ncc4c(n3)CCCC4=O)nc(C)c2c1 | 6% | -1% | 0% | 0% | 5% | -2%
O=C(Nc1cccc(-c2csc(Nc3cccc(C(F)(F)F)c3)n2)c1)c1cc([N+](=O)[O-])cc(C(F)(F)F)c1 | nt | 3% | -5% | 2.6µM* | -15% | -18%
Clc1cccc(-c2csc(Nc3cccnc3)n2)c1 | nt | ? | 12% | 21% | 16% | 21%
Cc1cccc(N2C(=O)CSC23C(=O)N(Cc2cccc(C(F)(F)F)c2)c2ccccc23)c1 (stereo not given) | nt | -2% | nt | nt | nt | nt
Fc1ccccc1-n1ncc2c1ncn1nc(Cc3ccccc3)nc21 | 11µM* | 6µM* | nt | nt | nt | nt
CCC(CC)C(=O)Nc1nc2c(s1)CC(C)CC2 (stereo not given) | nt | -21% | nt | nt | nt | nt
O=C(c1ccc(NS(=O)(=O)c2cccc([N+](=O)[O-])c2)cc1)N1CCN(C(=O)c2ccco2)CC1 | nt | 1% | 1% | 12% | -3% | -4%
COCCN1Cc2cccc(C(=O)Nc3cccc(OC)c3)c2C1=O | -32% | -16% | 2% | 4% | 10% | -1%
CC(C)Oc1cc(O)c2c(c1)OCC=C2CCC(=O)O | 10%[9.22 µM] | nt | nt | nt | nt | nt
COc1ccc(NC(=O)c2oc3ccccc3c2NC(=O)Cc2coc3cc(C)ccc23)cc1 | 0% | -11% | nt | nt | nt | nt
O=C(CNc1ccc(Br)cc1)c1ccc(O)cc1 | nt | ? | 14% | ? | 0% | -7%
CCOC(=O)Cc1csc(NC(=O)Cc2cccs2)n1 | nt | ? | 7% | 20% | -5% | 1%
COCCNC(=O)c1ccc(C)cc1C | 5% | -1% | 0% | ? | -8% | 0%
Cc1ccc(NC(=O)c2cccc(C(=O)Nc3ccc(C)c(C)c3)n2)cc1C | nt | ? | -4% | 1% | 10% | 0%
O=C(c1cc(-c2ccc3c(c2)OCO3)on1)N1CCN(c2ccccc2)CC1 | -27% | 3.8µM* | ? | ? | ? | 2.8µM*
CCN(CC)S(=O)(=O)c1ccc2c(c1)N(CC(=O)N1CCN(c3ccc(Cl)cc3)CC1)C(=O)CO2 | nt | 0% | nt | nt | nt | nt
Cc1ccc(OCC(=O)O/N=C(\N)c2ccccn2)cc1C | nt | 12µM* | 8.2µM* | ? | ? | 2.2µM*
Cc1ccc2nc(-c3cccc(NC(=O)c4ccco4)c3)[nH]c2c1 | 13µM* | 1.3µM* | 0% | ? | ? | ?
COc1ccc(OC)c(CNS(=O)(=O)c2c(C(=O)N3CCCCCC3)c(C)n(C)c2C)c1 | nt | -1% | nt | nt | nt | nt
O=C(Nc1ccc(S(=O)(=O)N(Cc2ccccc2)c2ccccc2)cc1)c1ccc([N+](=O)[O-])cc1 | nt | -1% | nt | nt | nt | nt
O=C(c1ccc(CSc2nc3ccncc3n2Cc2ccccc2F)cc1)N1CCCCCC1 | -18% | 24µM* | nt | nt | nt | nt
SMILES | SMN2 splice up | FLuc modulator | ELG1 genotoxic | ELG1 repair inh | Rab9 prom act | NPC1 prom act
Cc1ccsc1C(=O)NNC(=O)C1C2C=CC(C2)C1C(=O)O (stereo not given) | 7% | 24µM* | ? | ? | 8% | 3%
CC(=O)Nc1nnc(-c2ccc3c(c2)CCCC3)o1 | ? | 12µM* | ? | ? | 4µM* | ?
COCc1cc(C)nc2c1C(=O)NC(c1ccc(F)cc1)N2Cc1ccccc1 (stereo not given) | nt | -5% | nt | nt | nt | nt
CC(=O)O[C@H]1CC[C@@]2(C)C(=CC[C@@H]3[C@@H]4CC[C@H](c5cc(C(F)(F)F)n(C(C)=O)n5)[C@]4(C)CC[C@@H]32)C1 | -16%[9.22 µM] | nt | nt | nt | nt | nt
C[C@@H]1C[C@H](C)CN(S(=O)(=O)c2cc(Cl)c(Oc3ccc([N+](=O)[O-])cc3Cl)c(Cl)c2)C1 | 3%[9.22 µM] | nt | nt | nt | nt | nt
CCOc1ccc(-c2nnc(-c3ccncc3)o2)cc1 | ? | 9.5µM* | 20% | ? | 1.6µM* | 1.8µM*
CCc1ccc(-c2cn3nc(C)c(C)nc3n2)cc1 | -18% | 0.38µM* | 0% | -1% | ? | 0.089µM*
CSc1cccc(NC(=O)/C=C/c2ccco2)c1 | 45% | 19µM* | ? | ? | ? | 13%
c1ccc2c(Nc3nc4c(s3)CCCC4)cccc2c1 | ? | 4.8µM* | ? | ? | 3.5µM* | ?
COc1ccccc1NC(=O)c1ccc(-c2ccccc2F)o1 | ? | -8%[2.3 µM] | 8% | ? | ? | 18%
COc1ccccc1/C=C1\SC(=S)N(CC(=O)NC2CCS(=O)(=O)C2)C1=O (stereo not given) | nt | 13µM* | 0% | 4% | 3% | -3%
O=C(Nc1ccccc1Cl)c1ccc2c(=O)n3c(nc2c1)CCC3 | nt | 11µM* | ? | ? | 1.1µM* | 3.5µM*
CCn1c(=O)cc(OCC(=O)NCCCN2CC(C)CC(C)C2)c2ccccc21 (stereo not given) | ? | -1% | 16µM* | ? | -2% | -5%
COc1cccc(C(=O)N2CC(=O)Nc3ccc(C)cc3C2c2ccc(F)cc2)c1OC (stereo not given) | -5% | -3% | nt | nt | nt | nt
COc1ccc(C(=O)C2CCN(C(=S)NCCc3ccc(OC)c(OC)c3)CC2)cc1 | nt | 19µM* | -4% | 21µM* | -20% | -9%
Cc1ccc2[nH]c3c(N4CCN(Cc5ccc6c(c5)OCO6)CC4)ncnc3c2c1 | nt | -2% | 3% | 23µM* | -18% | 0%
COCCNC(=O)CSc1nnc(-c2ccc(OC)c(OC)c2)c(-c2ccc(OC)c(OC)c2)n1 | nt | 2% | nt | nt | nt | nt
O=C(Cn1ncc2c1-c1ccccc1OC2)N1CCN(Cc2ccc3c(c2)OCO3)CC1 | -18% | 5% | -6% | 23µM* | -10% | -2%
CC(=O)Nc1ccc(S(=O)(=O)NC2(C(F)(F)F)NC(=O)N(CCc3ccc(F)cc3)C2=O)cc1 (stereo not given) | -18% | -17% | nt | nt | nt | nt
Cc1cccc(NC(=O)Nc2ccc(S(=O)(=O)Nc3onc(C)c3C)cc2)c1 | nt | 17µM* | 3% | ? | ? | 23%
Fc1ccc(-n2cc(-c3ccccc3)[n+]3c2SCC3)cc1 | -15% | -2% | -11% | -23% | -16% | -8%
Cc1cccc(/C(N)=N/OC(=O)c2ccc(Cl)cc2Cl)c1 | 5µM* | 0.48µM* | ? | ? | 0.32µM* | 0.13µM*
